PubChem BioAssay (NCI)
Compounds without any hit were thinned out: in the full panel of roughly 83,000, 20% have a hit.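 96-well plates, one dose, 48 hours. Percent growth reported; active if below 10.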 Unmarked numbers belong to inactive results. The source made the active and inactive calls.

Columns and labels:
Assay in all cases: NCI-60 one-dose screen, 48 h (100 = growth as untreated, 0 = no growth, -100 = all killed)
Conditions in all cases: 10 µM unless noted
SK-MEL-2 melanoma = system: SK-MEL-2 melanoma
EKVX NSCLC = system: EKVX NSCLC
SN12C renal = system: SN12C renal
UO-31 renal = system: UO-31 renal
TK-10 renal = system: TK-10 renal
ACHN renal = system: ACHN renal
CAKI-1 renal = system: CAKI-1 renal
A498 renal = system: A498 renal
CCRF-CEM leukemia = system: CCRF-CEM leukemia
MOLT-4 leukemia = system: MOLT-4 leukemia
SR leukemia = system: SR leukemia
RPMI-8226 leukemia = system: RPMI-8226 leukemia
OVCAR-8 ovarian = system: OVCAR-8 ovarian
OVCAR-5 ovarian = system: OVCAR-5 ovarian
SK-OV-3 ovarian = system: SK-OV-3 ovarian
IGROV1 ovarian = system: IGROV1 ovarian
OVCAR-3 ovarian = system: OVCAR-3 ovarian
HS 578T breast = system: HS 578T breast
NCI/ADR-RES ovarian = system: NCI/ADR-RES ovarian
OVCAR-4 ovarian = system: OVCAR-4 ovarian

| Structure (SMILES) | growth (SK-MEL-2 melanoma) | growth (EKVX NSCLC) | growth (SN12C renal) | growth (UO-31 renal) | growth (TK-10 renal) | growth (ACHN renal) | growth (CAKI-1 renal) | growth (A498 renal) | growth (CCRF-CEM leukemia) | growth (MOLT-4 leukemia) | growth (SR leukemia) | growth (RPMI-8226 leukemia) | growth (OVCAR-8 ovarian) | growth (OVCAR-5 ovarian) | growth (SK-OV-3 ovarian) | growth (IGROV1 ovarian) | growth (OVCAR-3 ovarian) | growth (HS 578T breast) | growth (NCI/ADR-RES ovarian) | growth (OVCAR-4 ovarian) [%] |
| --- | --- | --- | --- | --- | --- | --- | --- | --- | --- | --- | --- | --- | --- | --- | --- | --- | --- | --- | --- | --- |
| COc1cc(-c2nc3sccn3c2-c2ccnc(NCCNS(=O)(=O)c3ccc(Cl)cc3)n2)ccc1F | 12.6% | 48.8% | 37.4% | 6.85% (active) | 55.1% | 20.4% | 19.6% | 52.8% | 6.78% (active) | -3.87% (active) | 34.5% | -18.9% (active) | 12.3% | 112% | 54.4% | 41.8% | 43.1% | 49.5% | 13.7% | – |
| COc1cc(/C=C2\CN(S(=O)(=O)c3ccccc3)C/C(=C\c3cc(CN4CCCCC4)c(O)c(OC)c3)C2=O)cc(CN2CCCCC2)c1O | 104% | -36.4% (active) | -42.4% (active) | -96.6% (active) | -38.8% (active) | 27.9% | -89.2% (active) | 95% | -2.62% (active) | -20.6% (active) | -18.6% (active) | -34.9% (active) | -25% (active) | -66.6% (active) | 108% | -51.8% (active) | -86.9% (active) | 0.476% (active) | 5.04% (active) | – |
| Cc1cc2c(cc1C)N(C(=O)CCl)CC(=O)N2 | 63.2% | 119% | 39.2% | 78.3% | 44.5% | -8.11% (active) | 103% | 82.9% | -19.9% (active) | 17.1% | -8.95% (active) | 37.5% | 61.6% | 96.8% | – | 43.1% | 6.17% (active) | 72.9% | 62.4% | 60.6 |
| COc1cc(-c2nc3cc(Cl)c(Cl)cc3[nH]2)ccc1OCC(=O)N=Nc1c(O)[nH]c2ccc(Cl)cc12 | -27.3% (active) | 45.7% | 0.477% (active) | 89% | 36.5% | 29.2% | 15.2% | 20.1% | -31.3% (active) | -27.8% (active) | -30.7% (active) | 10.4% | 2.5% (active) | 26.8% | -5.3% (active) | -0.308% (active) | -94.3% (active) | -14% (active) | 88.2% | – |
| C=C1C(=O)O[C@H]2[C@H]1CC/C(COC(=O)/C=C\C(=O)NCc1ccc(Cn3c(=O)sn(CCCl)c3=O)cc1)=C\CC[C@@]1(C)O[C@@H]21 | 85.8% | 86.2% | 89.9% | 79.9% | 60.9% | 44.2% | 47.9% | 132% | 7.92% (active) | 35.1% | 15.5% | 74.8% | 86.9% | 91% | 115% | 34.8% | 36.2% | 110% | 108% | – |
| O=[N+]([O-])c1cc(NS(=O)(=O)c2ccccc2)ccc1NS(=O)(=O)c1ccccc1 | 99.6% | 119% | 90.4% | 95.8% | 112% | 91.4% | 129% | 115% | 96.3% | 117% | 128% | 109% | 93% | 106% | 102% | 119% | 111% | 98.5% | 105% | – |
| O=C(Nc1ncccc1OCc1ccccc1)NC1CCCCCC1 | 91.9% | 88.2% | 78.6% | 85.1% | 94% | 93.4% | 86.7% | 101% | 77.5% | 78.7% | 61.5% | 68.1% | 104% | 95% | 110% | 89.1% | 89.1% | 105% | 89.7% | – |
| Cc1cccc2c1C[C@@]1(C2=O)C(c2ccc(C(C)(C)C)cc2)=NOS1=O (stereo partly specified) | 93.1% | 79.2% | 92.3% | 77.1% | 158% | 108% | 94.2% | 77.1% | 83.6% | 80.1% | 71% | 69.4% | 89.2% | 112% | – | 64.5% | 92.1% | 87.2% | 86% | 86.3 |
| COc1ccc(C2=CC(c3cc(OC)c(OC)c(OC)c3)n3ncnc3N2)cc1 (stereo unspecified) | 24% | 66.7% | 38.4% | 41.3% | 62% | 32.4% | 21.7% | -5.66% (active) | 13.8% | 17.3% | 10.3% | 24.4% | 5.91% (active) | 35% | -7.15% (active) | 22.2% | -41.4% (active) | 27% | 12.8% | – |
| CCCCCCCCCCCCCCCCCC1=NC(C)(C)CN1CC(C)O (stereo unspecified) | 84.6% | 78.8% | 49.8% | 68.8% | 81.6% | 80.6% | 84.7% | 79.1% | 47.1% | 34.9% | -13.6% (active) | 78.8% | 46.5% | 89.4% | 80.9% | 66.1% | 46.6% | 107% | 69.9% | – |
| c1ccc(CCNc2c3ccccc3nc3ccccc23)cc1 | 86.3% | 36.3% | 33.1% | 24.2% | 53.2% | 21.6% | 30.3% | -5.19% (active) | 53.3% | 24.6% | 20.9% | 19.5% | 38.3% | 53.4% | – | 28% | – | 73.3% | 33.5% | 35 |
| NC1=Nc2cc(OCCCCN3Cc4ccccc4C3)c(OCC3CC3)cc2C12CCCC2 | 12.5% | 64.7% | 66.5% | 43.2% | 87.1% | 65.7% | 1.68% (active) | -0.354% (active) | 37.7% | 29.9% | 11.3% | 5.52% (active) | 45.1% | 65.3% | – | 50% | 52.5% | 53.3% | 73.2% | 39.6 |
| O=C1Nc2ccccc2/C1=C\c1c[nH]c2ccc(Br)cc12 | 66.8% | 79.5% | 84.9% | 46% | 75.3% | 53.6% | 55% | 108% | 66.1% | 62.1% | 72.4% | 73.9% | 79.8% | 80.4% | 66.5% | 61.5% | 72.5% | 82.7% | 57.7% | – |
